The structures appear in SMILES notation. The list shows a part of the results. A number with no mark means an inactive call.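 Rule for the calls: active = inhibition above the campaign cutoff, the mean of compounds within control limits plus 3 SD (cut at about 14% in these data); inactive = the rest.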

Fibrinogen beta chain (Homo sapiens), sequence (P02675 whole entry, looked up): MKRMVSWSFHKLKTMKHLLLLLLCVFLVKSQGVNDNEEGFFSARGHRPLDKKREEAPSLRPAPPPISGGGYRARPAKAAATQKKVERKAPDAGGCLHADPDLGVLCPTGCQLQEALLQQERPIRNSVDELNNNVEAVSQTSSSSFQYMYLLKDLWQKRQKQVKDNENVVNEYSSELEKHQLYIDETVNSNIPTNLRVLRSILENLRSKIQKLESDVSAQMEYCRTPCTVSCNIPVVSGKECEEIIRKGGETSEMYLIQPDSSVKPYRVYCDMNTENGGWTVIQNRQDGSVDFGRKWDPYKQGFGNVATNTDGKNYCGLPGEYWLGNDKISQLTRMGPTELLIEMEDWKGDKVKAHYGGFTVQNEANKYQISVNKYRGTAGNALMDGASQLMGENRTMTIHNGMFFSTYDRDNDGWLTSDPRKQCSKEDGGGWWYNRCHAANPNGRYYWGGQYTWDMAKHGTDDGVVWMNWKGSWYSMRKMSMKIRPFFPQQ

This assay addresses Fibrinogen beta chain (Homo sapiens) (UniProt P02675). Description: inhibitors of Tn7 peptide binding to fibrin DD(E), confirmation, biochemical, fluorescence polarization, human fibrin, Tn7 probe (AID 720628).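 Note: 100% = median FP of high control wells holding Aha-Tn7 inhibitor peptide; displacers lower polarization since freed probe rises.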 The conditions noted are these: FP displacement of TRITC-Tn7 peptide from DD(E); at 8.3 µM; stronger effect = higher value; 0% set at plate's compound-well median. A general note: Polarisation of emitted light reports the rotation of a fluorescent probe.
For orientation: inhibition means the relative decrease from the control value, in per cent. For `OC(c1ccccc1)c1nc(-c2cnc3ccccc3c2)cs1` (configuration not stated), the inhibition is 7.29%.
As for `CC(C)(C)c1cc(CN2CCN(CCC#N)CC2)cc(C(C)(C)C)c1O`, the inhibition is 3.96%.
To `c1cc(-c2nn[nH]n2)ccc1CN1CCCCC1` belongs -9.45%; to `O=C(COC(=O)/C=C/c1ccc(OC(F)F)cc1)NC1CCCCC1`, 6.98%; to `COc1ccc(S(=O)(=O)c2c[nH]c(=S)[nH]c2=O)cc1Cl`, -1.93%.
Consider `O=C(Nc1ccon1)c1sc2ccccc2c1Cl`, for which the inhibition was 6.87%.
In the case of `COc1ccc(-c2nc(CCNC(=O)c3ccc(Br)o3)cs2)cc1`, the inhibition is 1.25%.

The values are drawn from PubChem BioAssay AID720628 (The Scripps Research Institute Molecular Screening Center, 2013).
